Only some compounds are listed: those with a hit (about 3.5% of all), similar ones and a draw of the others.
GPR151 activ – activates the human receptor GPR151; Q8TDV0; 650,000 tested, 1% active; PathHunter beta-arrestin GPR151 cells, luminescence; activation, % at 11.2 µM; in the data active = activation above about 4.9%;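 also: 0% = median of compound wells and 100% = cells with positive control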
MITF inh – blocks human microphthalmia-associated transcription factor; AID 1259374; 650,000 tested, 0.91% active; inhibition, % at 2.6 µM; AlphaScreen MITF homodimerization, bead proximity signal; in the data active = inhibition above about 50%;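 also: 0% = vehicle wells with protein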
Target sequence (O75030 whole entry, looked up): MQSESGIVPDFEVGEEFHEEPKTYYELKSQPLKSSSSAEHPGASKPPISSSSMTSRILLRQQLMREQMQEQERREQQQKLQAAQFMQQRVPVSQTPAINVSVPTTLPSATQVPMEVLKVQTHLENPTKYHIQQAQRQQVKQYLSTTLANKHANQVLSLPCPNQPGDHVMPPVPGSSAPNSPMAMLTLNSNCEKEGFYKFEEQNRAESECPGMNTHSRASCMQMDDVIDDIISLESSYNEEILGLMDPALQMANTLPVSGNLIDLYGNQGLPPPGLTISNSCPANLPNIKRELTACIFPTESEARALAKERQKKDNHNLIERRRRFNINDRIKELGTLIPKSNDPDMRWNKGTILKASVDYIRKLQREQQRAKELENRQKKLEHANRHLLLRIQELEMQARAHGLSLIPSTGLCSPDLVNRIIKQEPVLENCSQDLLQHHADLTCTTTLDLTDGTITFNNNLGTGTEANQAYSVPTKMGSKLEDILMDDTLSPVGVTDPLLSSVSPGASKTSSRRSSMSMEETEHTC
FBW7 act – human FBW7 E3 ligase activation, primary screen; AlphaScreen FBW7–phospho-cyclin E peptide binding, activator screen; normalized activity (activation), % at 26.1 µM; 650,000 tested, 0.13% active; in the data active = normalized activity above about 1.9%;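 also: purified mutant Fbw7 with reduced substrate affinity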
TEAD-YAP inh – TEAD-YAP interaction inhibition | HEK-TIYL cells, TEAD-Gal4/YAP UAS-luciferase luminescence | inhibition, % at 9.12 µM | 640,000 tested, 1.4% active | AID 1259422; in the data active = inhibition above about 32%;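 also: 0% = median of test compound wells and 100% = reference inhibitor wells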
GPR151 conf act – human GPR151 activation, confirmation screen | shares compounds with GPR151 activ | GPR151 PathHunter beta-arrestin cells, luminescence, 90 min; % of EA-reagent control over plate median | activation, % at 11.2 µM | 6,700 tested, under 10 active | AID 1508609;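 active = mean percent activation across replicates above the confirmation screen cutoff of 4.91%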
GPR119 counter – GPR119 activation, counter-screen for GPR151 activators | 6,700 tested, 0.3% active | GPR119 PathHunter beta-arrestin cells, luminescence, 90 min; 0 = compound-well median, 100 = enzyme-acceptor control | activation, % at 11.2 µM | shares compounds with GPR151 activ | AID 1508611;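 active = mean percent activation in the counterscreen above 29.09%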;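 also: counterscreen on off-target GPR119 to flag nonselective hits from the GPR151 activator screen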
* hit, by the source's call; x = no result shown; ! = a repeat was not active.

SMILES	GPR151 activ	MITF inh	FBW7 act	TEAD-YAP inh	GPR151 conf act	GPR119 counter
COCCCNCCn1cnc2c(N)ncnc21	7.2*	-7.0	-0.1	3.3	-1.0	-1.6
Fc1cccc(-c2cnc3c(Nc4ccc5[nH]ccc5c4)nccn23)c1	-2.6	-22.5	0.4	13.0	x	x
CC1=C(C(=O)OC2CCCCCCC2)C(c2ccccc2[N+](=O)[O-])CC(=O)N1 (centres undefined)	5.3*	4.5	0.0	-1.4	0.5	13.8
COc1nc(NCCCN2CCCC2=O)nc(-c2ccc(C(N)=O)cc2)n1	8.5*	24.8	0.5	-7.4	0.0	-3.2
O=C(N/C(=C\c1cccc([N+](=O)[O-])c1)C(=O)N1CCOCC1)c1ccco1	6.9*	6.0	-0.1	4.4	0.8	4.3
O=C(Nc1ccccc1)OCC1CCCO1 (centres undefined)	10.6*	3.4	0.1	-35.1	0.0	-4.7
Cc1nonc1CN(C)C(=O)C1CC12CCN(C(=O)c1ccccc1C(F)(F)F)CC2 (centres undefined)	5.3*	3.5	-0.1	-14.4	0.5	10.9
Cc1ccc2[nH]c(=O)c3cc(C(=O)N4CCN(C)CC4)sc3c2c1	-0.2	-1.1	0.0	-0.4	x	x
CC(C)(C)C(=O)Oc1ccc2c(c1)O/C(=C\c1ccncc1)C2=O	-0.3	6.0	0.1	3.9	x	x
CC[n+]1c(/C=C2\Sc3ccccc3N2C)ccc2cccc(C)c21	5.4*	37.2	-0.2	86.5*	0.5	6.7
C#CCN(CC#C)c1cccc(Cl)c1	8.2*	11.2	0.0	-2.6	-0.7	-5.7
Nc1cccc(-c2cnn3c(N4CCN(c5ccccn5)CC4)ccnc23)c1	-0.1	-3.0	0.0	-4.0	x	x
COc1ccc2[nH]c(=O)c(CN(Cc3cccnc3)C(=O)Nc3ccccc3)cc2c1	-0.6	2.8	0.1	17.1	x	x
CCCC(C)c1nnc(NC(=O)CS(=O)(=O)c2ccccc2)s1 (centres undefined)	1.8	10.7	0.1	-25.9	x	x
Cc1cc(C(=O)O)ccc1-n1c(C)cc(/C=C2\C(=O)NC(=O)N(C)C2=O)c1C	-0.5	35.3	0.6	14.0	x	x
CCn1c(=O)n(-c2ccccc2)c(=O)c2c3c(sc21)CN(C(C)=O)CC3	0.5	-0.1	0.7	2.5	x	x
Nc1nc(SCc2nc(-c3ccccc3)no2)[nH]c(=O)c1-c1ccccc1	6.0*	-1.8	-0.1	1.5	-1.7	-16.4
Nc1ncc(Cc2cccc([N+](=O)[O-])c2)s1	5.4*	-8.9	-0.1	6.5	-0.1	-4.2
COc1ccccc1N1CCN(C(=O)c2cnc(N3CCN(c4ncccn4)CC3)c3ccccc23)CC1	5.3*	5.8	-0.1	23.5	1.9	14.4
Cn1c(C(=O)O)c(CC(=O)Nc2ccc(F)cc2Cl)c2ccccc21	-1.0	8.4	0.3	6.3	x	x
O=C(CCCn1c(=O)c2cccn2c2cccnc21)NC1CCN(Cc2ccccc2)CC1	5.8*	-7.8	0.1	-13.2	-1.0	-3.8
COC(=O)c1c(C)[nH]c(C(=O)COC(=O)CCc2ccc(OC)c(OC)c2)c1C	5.7*	5.8	0.1	4.8	0.0	3.8
CCOC(=O)N1CCN(C(=O)c2cc3c(=O)oc4ccccc4c3s2)CC1	-0.6	16.2	0.0	4.1	x	x
COC(=O)c1ccc(NC(=O)CC2C(=O)N(c3ccccc3)C(=S)N2Cc2ccc(Cl)cc2)cc1 (centres undefined)	1.1	-0.1	-0.1	-1.7	x	x
Cc1ccc(Nc2c([N+](=O)[O-])c(=O)oc3ccccc23)cc1	-0.1	10.0	0.4	-0.5	x	x
SMILES	GPR151 activ	MITF inh	FBW7 act	TEAD-YAP inh	GPR151 conf act	GPR119 counter
N#Cc1c(C(F)(F)F)cc(-c2cccs2)nc1SC1CC(=O)N(c2ccccc2)C1=O (centres undefined)	5.1*	-3.5	0.7	0.5	0.4	7.5
COc1ccc(N(C)S(=O)(=O)c2ccc3c(c2)oc(=O)n3C)cc1	1.3	19.9	-0.1	2.6	x	x
O=C(Nc1cccc([N+](=O)[O-])c1)c1cccnc1	0.2	-8.1	0.1	2.9	x	x
CCCOc1ccc(NC(=O)CC2C(=O)N(c3ccc(Cl)cc3)C(=S)N2CCC23CC4CC(CC(C4)C2)C3)cc1 (centres undefined)	0.6	3.4	0.2	5.3	x	x
CCCCCCn1c(N2CC(C)CC(C)C2)nc2c1c(=O)[nH]c(=O)n2C (centres undefined)	5.8*	11.0	0.1	-5.2	0.3	7.2
Cc1ccc(C)c(OCC(=O)N/N=C\c2cccn2C)c1	-0.1	19.4	0.3	5.6	x	x
NC(=O)c1ccccc1NC(=O)CSc1nc2ccccc2c(=O)[nH]1	5.3*	-13.7	-0.4	0.2	-0.5	0.5
Cc1ccc(NC(=O)CC(C)(C)C)cc1Cl	5.2*	-2.2	0.1	-5.8	-0.3	5.1
CC(C)CCNC(=O)c1cc(=O)[nH]c2ccc(Br)cc12	-0.3	4.2	0.1	1.9	x	x
Nc1ccccc1S(=O)(=O)Nc1ccccc1	5.0*	0.9	0.0	6.3	-1.2	-10.4
NC(=O)C1CCN(Cc2ccc(Cl)cc2)CC1	0.7	9.4	-0.5	-7.1	x	x
CCOc1ccc(NC(=O)CSc2nc3ccc(N4CCCCC4)cc3c(=O)n2Cc2ccccc2)cc1	7.7*	-1.3	0.0	9.4	0.4	8.1
Cc1cccc(CN2C(=O)CCC2CCNCc2ccccc2F)c1 (centres undefined)	7.1*	13.4	0.0	6.3	0.9	8.4
COc1ccc2ccc(OC)c(/C=C3\NC(=O)N(Cc4ccc(Cl)cc4)C3=O)c2c1	4.9*	7.1	0.1	-0.3	0.1	6.0
O=C(NCC1CCC2(CCN(C(=O)c3ccncc3)CC2)O1)c1ccc2[nH]ccc2c1 (centres undefined)	8.0*	-4.8	0.0	4.9	-0.5	11.7
COc1ccc(C(=O)NCCc2nnc3n2CCN(Cc2ccc4c(c2)CCO4)CC3)cc1	-0.5	12.1	-0.1	-0.1	x	x
CCOc1ccccc1C1NC(=O)N(C)C(C)=C1C(=O)OC (centres undefined)	6.0*	5.4	0.1	2.1	0.1	8.0
O=C(Oc1ccccc1[N+](=O)[O-])c1ccccc1Cl	10.2*	10.0	-0.3	-3.3	0.3	-4.7
CC(C)(S)C(N)C(=O)O (centres undefined)	5.1*!	1.0	-0.1	-9.1	0.3	-9.3
COc1cc(/C=N\NC(=O)Cn2c(-c3nonc3N)nc3ccccc32)cc(OC)c1O	-1.1	1.0	0.1	3.0	x	x
CCCCOc1ccccc1C1CC(=O)Nc2cc(C)c(C)cc21 (centres undefined)	1.1	11.5	-0.1	3.7	x	x
COCCCNc1nc2nonc2nc1N(C)Cc1ccc(F)cc1	5.8*	8.3	0.1	-1.6	0.7	4.6
O=C(Cn1cncn1)c1ccc(Cl)cc1	7.8*	-0.5	-0.1	-3.9	-0.6	-2.0
CCOCCCNC(=O)c1c(OC)cccc1OC	0.8	-4.5	0.0	5.6	x	x
CCOC(=O)c1ccc(CN(C(=S)Nc2ccc(Cl)c(C)c2)C(CC(C)C)C(=O)O)cc1 (centres undefined)	-0.7	-2.2	-0.1	6.5	x	x

Assay outcomes: PubChem BioAssay, The Scripps Research Institute Molecular Screening Center
